KCNQ2 inh – rat KCNQ2 potassium channel inhibitors, primary screen, cell-based, CHO-K1, FluxOR thallium flux, B-score; Potassium voltage-gated channel subfamily KQT member 2 (Rattus norvegicus), O88943; AID 2156, 2009; B-score at 10 µM; 310,000 compounds, 1.1% hits; 20 min; hits give low values;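 active means fluorescence ratio B-score at most minus 3 library SDs, with starting brightness B-score within 2 library SDs, cut at about -5.5 in these data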
KCNQ2 enhance – potentiators of rat KCNQ2 potassium channel. B-score at 10 µM. CHO-K1 KCNQ2, FluxOR thallium flux fluorescence; hits give high values. AID 2239, 2010. 310,000 compounds, 0.54% hits;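 active means fluorescence ratio B-score at least 3 SD of library B-scores, with initial fluorescence B-score within 3 of them, cut at about 5.3 in these data; same plate scores as AID 2156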;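 further: B-score of peak minus minimum over baseline fluorescence ratio after K+ and Tl+ stimulus; positive B-score means potentiation of KCNQ2 with more thallium influx and brighter signal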
KCNQ2 inh conf – rat KCNQ2 potassium channel inhibitors, confirmation, cell-based, thallium flux; 1,000 compounds, 57% hits; activity change, negative = inhibition, % at 10 µM; shares compounds with KCNQ2 inh; KCNQ2-expressing cells, inhibition; hits give low values
KCNQ1 spec – human KCNQ1 channel inhibition, counter-screen for KCNQ2 inhibitor project, cell-based, FluxOR thallium flux; 1,000 compounds, 15% hits; activity change, negative = inhibition, % at 10 µM; AID 493026, 2011; KCNQ1-expressing cells, FluxOR thallium flux fluorescence; hits give low values; shares compounds with KCNQ2 inh;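 active means activity change at least 3 SD of negative controls below their mean in both duplicate wells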;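 further: CHO cells stably transfected with KCNQ1 and depolarized by potassium stimulus; peak minus minimum fluorescence over baseline after thallium addition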
CHO parental ctr – thallium flux change in parental CHO cells, counter-screen for KCNQ2 inhibitor project | activity change, % at 10 µM | hits give low values | 1,000 compounds, 14% hits | shares compounds with KCNQ2 inh
KCNQ2 patch conf – rat KCNQ2 channel inhibitors, confirmation, cell-based, automated patch clamp, single concentration; shares compounds with KCNQ2 inh; KCNQ2-expressing cells, automated patch clamp current; calls only at 10 µM; 550 compounds, 49% hits; AID 588531, 2011
Kir21 confirm – mouse Kir2.1 channel blockers, retest, confirmation, cell-based, FluxOR thallium flux, duplicate; shares compounds with KCNQ2 enhance; Kir2.1-expressing cells, FluxOR thallium flux fluorescence; hits give low values; Tl flux remaining, % of negative control (hits give low values), % at 10 µM; 2,300 compounds, 41% hits; AID 2032, 2009;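 active means Primary-screen hit whose thallium flux fell at least 3 control SD below untreated wells in both duplicates, with normal baseline fluorescence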
Target sequence (P35561 whole entry, looked up): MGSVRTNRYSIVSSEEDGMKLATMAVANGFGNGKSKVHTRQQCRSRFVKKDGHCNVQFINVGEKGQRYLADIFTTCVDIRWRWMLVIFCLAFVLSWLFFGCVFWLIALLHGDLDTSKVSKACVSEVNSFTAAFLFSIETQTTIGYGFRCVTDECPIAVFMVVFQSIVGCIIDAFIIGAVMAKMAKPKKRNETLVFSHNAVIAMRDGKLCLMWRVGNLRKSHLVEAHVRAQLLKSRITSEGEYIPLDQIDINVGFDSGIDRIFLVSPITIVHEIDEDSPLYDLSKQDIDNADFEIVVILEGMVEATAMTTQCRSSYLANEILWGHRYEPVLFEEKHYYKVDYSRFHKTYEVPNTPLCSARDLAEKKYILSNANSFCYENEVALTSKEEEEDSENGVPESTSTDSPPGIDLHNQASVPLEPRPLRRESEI
HEK293 ctr – parental HEK293 activity in Kir2.1 inhibitor counter-screen; shares compounds with KCNQ2 enhance; parental HEK293 cells, FluxOR thallium flux fluorescence; 0% = unstimulated blank wells; FluxOR signal as % of negative control (100 = no effect), % at 10 µM; 2,300 compounds, 19% hits; AID 2105;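 active means dye signal at least 3 control SD above or below untreated wells in both duplicates, raw fluorescence within 3, either direction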;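 further: percent is based on the flux ratio of peak minus minimum fluorescence over baseline F0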
CHO-K1 ctr – nonspecific thallium flux increase in parental CHO-K1, confirmation, counter-screen for KCNQ2 potentiator project, cell-based, FluxOR thallium flux, duplicate; parental CHO-K1 cells, FluxOR thallium flux fluorescence; zero = vehicle mean+3SD, 100% = vehicle-minus-blank window; shares compounds with KCNQ2 enhance; activity increase over 3SD of controls, % at 10 µM; 1,200 compounds, 43% hits; AID 2282, 2010;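 active means signal rise of at least 3 SD above the untreated control mean, in both duplicate wells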;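 further: counter screen of KCNQ2 potentiator hits so any rise reflects channel-independent effects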
KCNQ1 sel pot – human KCNQ1 channel potentiation off-target, confirmation, selectivity assay for KCNQ2 potentiator project, cell-based, CHO, FluxOR thallium flux | shares compounds with KCNQ2 enhance | CHO KCNQ1 stable, FluxOR thallium flux fluorescence; beyond 3SD, as % of vehicle-control signal | activation over 3SD threshold, % at 10 µM | 1,200 compounds, 28% hits;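 active means fluorescence ratio rise of at least 3 SD of vehicle wells above their mean, in both replicate wells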
KCNQ2 pot conf – rat KCNQ2 channel potentiators, confirmation, cell-based, CHO, FluxOR thallium flux, duplicate; AID 2287, 2010; CHO-KCNQ2 cells, FluxOR thallium flux fluorescence; 1,200 compounds, 68% hits; shares compounds with KCNQ2 enhance; potentiation, less the hit threshold, % at 10 µM;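 active means fluorescence ratio rising 3 SD or more over the vehicle control mean in both replicates, plus primary screen hit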;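 further: peak minus minimum thallium fluorescence divided by baseline after K/Tl stimulus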
Kir2-1 sel – mouse Kir2.1 channel activation off-target, confirmation, selectivity assay for KCNQ2 potentiator project, cell-based, HEK293, FluxOR thallium flux. 1,200 compounds, 2% hits. activity over 3SD threshold, % at 10 µM. HEK293 Kir2.1, FluxOR thallium flux fluorescence. shares compounds with KCNQ2 enhance;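 active means fluorescence ratio rise of at least 3 SD above the vehicle-control mean, seen in both replicates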
KCNQ2 W236L pot – potentiators of retigabine-insensitive KCNQ2 W236L, mechanism study for KCNQ2 potentiator project, cell-based, rat KCNQ2 W236L, CHO, automated patch clamp; shares compounds with KCNQ2 enhance; automated patch clamp current; current increase over 3SD of negative controls (%), hits give high values, % at 25 µM; 940 compounds, 10% hits; AID 2558, 2010;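 active means current increase at least 3 SD of the untreated controls above them in both duplicate recordings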
Each line names hits and unclear results; the compound was inactive in the other large screens (follow-up assays come after a bar, where shown). This is a sample that favours compounds with a hit; in the whole collection about 1.6% have one here. Unless noted, how the calls were made is not given here.

CN1CCN(c2nc3ccccn3c(=O)c2C=C2C(=O)N(C)C(=O)N(C)C2=O)CC1	none (no result: KCNQ2 enhance)
Cn1c(O)c(C(c2ccccn2)c2c(O)n(C)c(=S)[nH]c2=O)c(=O)[nH]c1=S	none (no result: KCNQ2 enhance)
Cc1ccc(-c2cc(-c3ccc(C)cc3)[n+](-c3ccccc3)c(-c3ccc(C)cc3)c2)cc1	KCNQ2 inh -12.6 | KCNQ2 inh conf inactive | KCNQ1 spec inactive | CHO parental ctr inactive | Kir21 confirm 11.5% | HEK293 ctr inactive
CC/C(=N\NC(=O)c1ccccc1O)c1c(O)n(C2CCCCC2)c(=O)[nH]c1=O	none
O=C(c1cccc(C(F)(F)F)c1)N1C[C@H]2C[C@@H](C1)c1cccc(=O)n1C2	none (no result: KCNQ2 enhance)
C=CCC1(Nc2ccccc2)CC(C)N(C)CC1C (stereo unspecified)	none
CCCCCSc1cc(O)c(C(CNC)C(C)C)cc1OC (stereo unspecified)	none
CCOC(=O)c1ccccc1C(=O)OCC	none
COC(=O)c1ccccc1OP(=O)(c1cccc([N+](=O)[O-])c1)c1cccc([N+](=O)[O-])c1	none
CC(NCc1cccc(Cl)c1Cl)C(O)c1ccccc1 (stereo unspecified)	none (no result: KCNQ2 enhance)
Cc1ccc(CN2CCN(Cc3ccccc3F)CC2)cc1	none | Kir21 confirm 42.5% | HEK293 ctr inactive
CCN1CCN(Cc2ccc(C)cc2)CC1	none
CCOC(=O)c1cccc(-[n+]2c(-c3ccccc3)cc(-c3ccccc3)cc2-c2ccccc2)c1	KCNQ2 inh -7.3 | KCNQ2 inh conf -31.5% | KCNQ1 spec inactive | CHO parental ctr inactive | KCNQ2 patch conf inactive | Kir21 confirm inactive | HEK293 ctr inactive
Cc1cccc(CN2CCN(c3ccc(Cl)cc3)CC2)c1	none (no result: KCNQ2 enhance)
CC(=O)OC1N=C(c2ccccc2)c2ccccc2NC1=O (stereo unspecified)	none (no result: KCNQ2 enhance)
COP(=S)(OC)SCN1C(=O)c2ccccc2C1=O	none
C[n+]1c(-c2ccccc2)cc(-c2ccc(Cl)cc2)cc1-c1ccccc1	none
COc1ccc(CCn2c(O)c(/C=N/N3CCOCC3)c(=O)[nH]c2=O)cc1OC	none (no result: KCNQ2 enhance)
Cc1cccc(CN2CCN(Cc3ccc(Cl)cc3)CC2)c1	none (no result: KCNQ2 enhance) | Kir21 confirm 23.5% | HEK293 ctr inactive
C=CCn1c(O)c(C(CC)=NCCN2CCN(C(=S)NC)CC2)c(=O)[nH]c1=O	none (no result: KCNQ2 enhance)
CCC(=O)c1cn(Cc2ccccc2)c2ccccc12	none
CN(C)CCOC(=O)c1cn(Cc2ccccc2)c2ccccc12	none (no result: KCNQ2 enhance) | Kir21 confirm 52.5% | HEK293 ctr inactive
Cc1ccc(-c2cc(-c3ccc(C)cc3)[n+](C)o2)cc1	none (no result: KCNQ2 enhance)
Fc1ccc(C(OCCN2CCCC2)c2ccc(F)cc2)cc1	none
CC(NCc1ccc(Cl)cc1)C(O)c1ccccc1 (stereo unspecified)	none (no result: KCNQ2 enhance) | Kir21 confirm 21.5% | HEK293 ctr 73.0%
O=c1[nH]c(=O)n(Cc2ccccc2)c(O)c1C=Nc1ccc(CN2CCOCC2)cc1	none
CCC(CO)(C(=O)OC1C[N+]2(C)CCC1CC2)c1ccccc1 (stereo unspecified)	none (no result: KCNQ2 enhance)
Fc1ccc(C(OCCN2CCCC2)c2ccc(Br)cc2)cc1 (stereo unspecified)	none (no result: KCNQ2 enhance) | Kir21 confirm 45.0% | HEK293 ctr inactive
COc1cccc(NC(=O)N2CCC3(CC2)OCCO3)c1	none
CCCCCSc1cc(OC)c(CCN(C)C)cc1OC	none | Kir21 confirm 45.0% | HEK293 ctr inactive
c1ccc(-c2cc(-c3ccccc3)[n+](-c3ccccc3)c(-c3ccccc3)c2)cc1	KCNQ2 inh -12.8 | KCNQ2 inh conf inactive | KCNQ1 spec inactive | CHO parental ctr inactive | Kir21 confirm 34.5% | HEK293 ctr inactive
CCC(C)N1Cc2ccccc2C1=N (stereo unspecified)	none (no result: KCNQ2 enhance)
CC(NCc1ccc(Cl)cc1Cl)C(O)c1ccccc1 (stereo unspecified)	none (no result: KCNQ2 enhance) | Kir21 confirm 15.5% | HEK293 ctr inactive
Oc1cccc2nc3ccccc3nc12	KCNQ2 enhance 12.4 | Kir21 confirm inactive | HEK293 ctr inactive | CHO-K1 ctr inactive | KCNQ1 sel pot inactive | KCNQ2 pot conf 7.1 | Kir2-1 sel inactive | KCNQ2 W236L pot inactive
CCOc1c(Cl)cc(CNC(C)C(O)c2ccccc2)cc1OC (stereo unspecified)	none (no result: KCNQ2 enhance)
O=c1[nH]sc2cc(F)ccc12	KCNQ2 enhance 6.9 | CHO-K1 ctr inactive | KCNQ1 sel pot inactive | KCNQ2 pot conf 0.2 | Kir2-1 sel inactive | KCNQ2 W236L pot 55.8%

High-throughput results: PubChem BioAssay, Johns Hopkins Ion Channel Center
